# Source: PubChem BioAssay (NCATS)
# Results filed as inconclusive are left out. Calls of active or inactive are those of the source. Calls follow the shape of the full dose curve.
# Assay: Primary qHTS for inhibitors of SARS-S pseudo-typed particle cell entry (AID 1479145); also: nearly all actives have a fitted effect of over 45% in size
# Conditions: SARS-S pseudotyped particle cell entry, luciferase reporter; series mostly up to 57.1 µM; activity change, negative = inhibition: at the top concentration
# % is scaled to controls: 0 for no effect and ±100 for the full control effect.
Compound,outcome,"activity change, negative = inhibition"
C/C=C/c1ccc(O)c(OC)c1,inactive,–
Cc1cccc(N(C)C(=S)Oc2ccc3c(c2)C2CCC3C2)c1 (stereo not given),–,2.53% (inactive)
CCC(C(=O)OCCN1CCOC(c2ccccc2)C1C)c1ccccc1 (stereo not given),inactive,–
CCN[C@H]1C[C@H](C)S(=O)(=O)c2sc(S(N)(=O)=O)cc21,inactive,–
CC(O)COc1ccccc1 (stereo not given),inactive,–
CSc1ccc(C(=O)c2[nH]c(=O)[nH]c2C)cc1,inactive,–
C[C@H](N)C(=O)N[C@@H](C)C(=O)NC1[C@H]2CN(c3nc4c(cc3F)c(=O)c(C(=O)O)cn4-c3ccc(F)cc3F)C[C@@H]12 (stereo not given in full),–,-22.3% (inactive)
C/C=C/c1ccc(OC)cc1,–,2.98% (inactive)
CCCc1ncc(C[n+]2ccccc2C)c(N)n1,–,-3.12% (inactive)
CN(CCCN1c2ccccc2CCc2ccccc21)CC(=O)c1ccc(Cl)cc1,inactive,–
CNC1CCCN(c2c(F)cc3c(=O)c(C(=O)O)cn(C4CC4)c3c2OC)C1 (stereo not given),–,-25.6% (inactive)
O=C1OC2(c3ccc(O)cc3Oc3cc(O)ccc32)c2ccccc21,inactive,–
C[N+](C)(C)CCCCCCCCCC[N+](C)(C)C,–,-11.4% (inactive)
C[N+]1(CC2COC(c3ccccc3)(c3ccccc3)O2)CCCCC1 (stereo not given),inactive [at 26.4 µM],–
O=C(CCCN1CCN(c2ccccn2)CC1)c1ccc(F)cc1,inactive,–
O=C(Nc1ccc([N+](=O)[O-])cc1)Nc1ccc([N+](=O)[O-])cc1,–,-5.05% (inactive)
O=C(O)CCC(=O)c1ccc(-c2ccccc2)cc1,inactive,–
CC1(C)OC[C@@H](COC(=O)CCc2ccc(OC[C@@H](O)CNCCNC(=O)N3CCOCC3)cc2)O1,–,-6.89% (inactive)
CC(C)NCC(O)COc1ccc(COCCOC(C)C)cc1 (stereo not given),inactive,–
CC1(C)[C@H](C(=O)O)N2C(=O)C[C@H]2S1(=O)=O,–,-34.8% (inactive)

Compound,outcome,"activity change, negative = inhibition"
CC1(C)O[C@@H]2C[C@H]3[C@@H]4C[C@H](F)C5=CC(=O)CC[C@]5(C)[C@H]4[C@@H](O)C[C@]3(C)[C@]2(C(=O)CO)O1,inactive,–
CCC(=O)c1ccc(O)cc1,inactive,–
C/C(=C(/OCCOc1ccc(Cl)cc1)c1ccc(Cl)cc1Cl)n1ccnc1,–,-15% (inactive)
C#C[C@]1(OC(C)=O)CC[C@H]2[C@@H]3CCC4=C/C(=N/O)CC[C@@H]4[C@H]3CC[C@@]21CC,inactive,–
Cc1ccc(C(C)OC(=O)C2(C)CCC(C(=O)O)C2(C)C)cc1 (stereo not given),inactive,–
CCOC(=O)NNc1nncc2ccccc12,–,2.53% (inactive)
CC(C)NCCCC1(C(N)=O)c2ccccc2-c2ccccc21,–,-7.56% (inactive)
Cc1[nH]c(C)c(Cl)c(=O)c1Cl,inactive [at 26.4 µM],–
N[C@H]1CN(c2c(F)cc3c(=O)c(C(=O)O)cn(C4C[C@@H]4F)c3c2Cl)CC12CC2 (stereo not given in full),–,-15.3% (inactive)
CCOC(=O)c1ccc(C#Cc2ccc3c(c2)C(C)(C)CCS3)nc1,inactive,–
C=CC[N+]1([C@H]2C[C@H]3[C@@H]4CC[C@H]5C[C@H](OC(C)=O)[C@@H](N6CCCCC6)C[C@]5(C)[C@H]4CC[C@]3(C)[C@H]2OC(=O)CC)CCCCC1,–,-3.56% (inactive)
O=c1ccc2ccccc2o1,–,-0.0875% (inactive)
CC[N+](CC)(CC)CCOC(=O)C(C1CCCC1)C1CCCC1,–,-24.2% (inactive)
CCC1Nc2cc(Cl)c(S(N)(=O)=O)cc2S(=O)(=O)N1 (stereo not given),inactive,–
CCCCCOc1ccc(C2SC(=O)NC2=O)cc1OCC (stereo not given),–,-30.8% (inactive)
Cc1cccc(CN2CCN(C(c3ccccc3)c3ccc(Cl)cc3)CC2)c1 (stereo not given),inactive,–
O=C(O)/C=C/c1ccc(Cn2ccnc2)cc1,–,0.587% (inactive)
COc1cc(OC)cc(OC)c1,inactive,–
c1ccc2[nH]c(-c3cscn3)nc2c1,inactive,–
NCC1CCC(C(=O)Oc2ccc(CCC(=O)O)cc2)CC1 (stereo not given),inactive,–

# Assay: Primary qHTS for Huh7 cytotoxicity: counterscreen for inhibitors of MERS-S pseudotyped particle cell entry (AID 1479147)
# Conditions: cell viability read-out; series mostly up to 57.1 µM; activity change, negative = cytotoxicity: at the top concentration
Compound,outcome,"activity change, negative = cytotoxicity"
C/C=C/c1ccc(O)c(OC)c1,inactive,–
Cc1cccc(N(C)C(=S)Oc2ccc3c(c2)C2CCC3C2)c1 (stereo not given),inactive,–
CCC(C(=O)OCCN1CCOC(c2ccccc2)C1C)c1ccccc1 (stereo not given),inactive,–
CCN[C@H]1C[C@H](C)S(=O)(=O)c2sc(S(N)(=O)=O)cc21,–,-0.648% (inactive)
CC(O)COc1ccccc1 (stereo not given),inactive,–
CSc1ccc(C(=O)c2[nH]c(=O)[nH]c2C)cc1,inactive,–
C[C@H](N)C(=O)N[C@@H](C)C(=O)NC1[C@H]2CN(c3nc4c(cc3F)c(=O)c(C(=O)O)cn4-c3ccc(F)cc3F)C[C@@H]12 (stereo not given in full),–,-15.1% (inactive)
C/C=C/c1ccc(OC)cc1,inactive,–
CCCc1ncc(C[n+]2ccccc2C)c(N)n1,–,3.26% (inactive)
CN(CCCN1c2ccccc2CCc2ccccc21)CC(=O)c1ccc(Cl)cc1,–,-11% (inactive)
CNC1CCCN(c2c(F)cc3c(=O)c(C(=O)O)cn(C4CC4)c3c2OC)C1 (stereo not given),inactive,–
O=C1OC2(c3ccc(O)cc3Oc3cc(O)ccc32)c2ccccc21,–,0.683% (inactive)
C[N+](C)(C)CCCCCCCCCC[N+](C)(C)C,inactive,–
C[N+]1(CC2COC(c3ccccc3)(c3ccccc3)O2)CCCCC1 (stereo not given),–,-4.23% [at 26.4 µM] (inactive)
O=C(CCCN1CCN(c2ccccn2)CC1)c1ccc(F)cc1,–,-0.824% (inactive)
O=C(Nc1ccc([N+](=O)[O-])cc1)Nc1ccc([N+](=O)[O-])cc1,inactive,–
O=C(O)CCC(=O)c1ccc(-c2ccccc2)cc1,inactive,–
CC1(C)OC[C@@H](COC(=O)CCc2ccc(OC[C@@H](O)CNCCNC(=O)N3CCOCC3)cc2)O1,–,-1.6% (inactive)
CC(C)NCC(O)COc1ccc(COCCOC(C)C)cc1 (stereo not given),inactive,–
CC1(C)[C@H](C(=O)O)N2C(=O)C[C@H]2S1(=O)=O,inactive,–

Compound,outcome,"activity change, negative = cytotoxicity"
CC1(C)O[C@@H]2C[C@H]3[C@@H]4C[C@H](F)C5=CC(=O)CC[C@]5(C)[C@H]4[C@@H](O)C[C@]3(C)[C@]2(C(=O)CO)O1,inactive,–
CCC(=O)c1ccc(O)cc1,inactive,–
C/C(=C(/OCCOc1ccc(Cl)cc1)c1ccc(Cl)cc1Cl)n1ccnc1,–,-0.0891% (inactive)
C#C[C@]1(OC(C)=O)CC[C@H]2[C@@H]3CCC4=C/C(=N/O)CC[C@@H]4[C@H]3CC[C@@]21CC,inactive,–
Cc1ccc(C(C)OC(=O)C2(C)CCC(C(=O)O)C2(C)C)cc1 (stereo not given),–,-16.8% (inactive)
CCOC(=O)NNc1nncc2ccccc12,inactive,–
CC(C)NCCCC1(C(N)=O)c2ccccc2-c2ccccc21,–,-1.09% (inactive)
Cc1[nH]c(C)c(Cl)c(=O)c1Cl,inactive [at 26.4 µM],–
N[C@H]1CN(c2c(F)cc3c(=O)c(C(=O)O)cn(C4C[C@@H]4F)c3c2Cl)CC12CC2 (stereo not given in full),inactive,–
CCOC(=O)c1ccc(C#Cc2ccc3c(c2)C(C)(C)CCS3)nc1,inactive,–
C=CC[N+]1([C@H]2C[C@H]3[C@@H]4CC[C@H]5C[C@H](OC(C)=O)[C@@H](N6CCCCC6)C[C@]5(C)[C@H]4CC[C@]3(C)[C@H]2OC(=O)CC)CCCCC1,–,1.77% (inactive)
O=c1ccc2ccccc2o1,inactive,–
CC[N+](CC)(CC)CCOC(=O)C(C1CCCC1)C1CCCC1,–,-2.5% (inactive)
CCC1Nc2cc(Cl)c(S(N)(=O)=O)cc2S(=O)(=O)N1 (stereo not given),inactive,–
CCCCCOc1ccc(C2SC(=O)NC2=O)cc1OCC (stereo not given),inactive,–
Cc1cccc(CN2CCN(C(c3ccccc3)c3ccc(Cl)cc3)CC2)c1 (stereo not given),inactive,–
O=C(O)/C=C/c1ccc(Cn2ccnc2)cc1,inactive,–
COc1cc(OC)cc(OC)c1,–,3.36% (inactive)
c1ccc2[nH]c(-c3cscn3)nc2c1,–,2.26% (inactive)
NCC1CCC(C(=O)Oc2ccc(CCC(=O)O)cc2)CC1 (stereo not given),–,-2.75% (inactive)
